Screening results deposited in PubChem BioAssay by The Scripps Research Institute Molecular Screening Center.
Shown are actives, neighbours in structure and some others; about 1.3% of the full set was active somewhere.
IDE inh: inhibitors of human insulin-degrading enzyme in cells; AID 434962; inhibition, % at 5.59 µM; HEK cells, FAbetaB cleavage, fluorescence polarization; actives 0.41% (n = 320,000);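 active means percent inhibition above the average of all tested compounds plus 3 SD, set per screening campaign, cut at about 16% in these data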;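 further: IDE supplied by intact live HEK cells; FP after avidin binding of uncleaved biotin substrate so inhibition keeps polarization high; 0% = DMSO wells and 100% = 60 µM reference IDE inhibitor Ii1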
Target sequence (P14735 whole entry, looked up): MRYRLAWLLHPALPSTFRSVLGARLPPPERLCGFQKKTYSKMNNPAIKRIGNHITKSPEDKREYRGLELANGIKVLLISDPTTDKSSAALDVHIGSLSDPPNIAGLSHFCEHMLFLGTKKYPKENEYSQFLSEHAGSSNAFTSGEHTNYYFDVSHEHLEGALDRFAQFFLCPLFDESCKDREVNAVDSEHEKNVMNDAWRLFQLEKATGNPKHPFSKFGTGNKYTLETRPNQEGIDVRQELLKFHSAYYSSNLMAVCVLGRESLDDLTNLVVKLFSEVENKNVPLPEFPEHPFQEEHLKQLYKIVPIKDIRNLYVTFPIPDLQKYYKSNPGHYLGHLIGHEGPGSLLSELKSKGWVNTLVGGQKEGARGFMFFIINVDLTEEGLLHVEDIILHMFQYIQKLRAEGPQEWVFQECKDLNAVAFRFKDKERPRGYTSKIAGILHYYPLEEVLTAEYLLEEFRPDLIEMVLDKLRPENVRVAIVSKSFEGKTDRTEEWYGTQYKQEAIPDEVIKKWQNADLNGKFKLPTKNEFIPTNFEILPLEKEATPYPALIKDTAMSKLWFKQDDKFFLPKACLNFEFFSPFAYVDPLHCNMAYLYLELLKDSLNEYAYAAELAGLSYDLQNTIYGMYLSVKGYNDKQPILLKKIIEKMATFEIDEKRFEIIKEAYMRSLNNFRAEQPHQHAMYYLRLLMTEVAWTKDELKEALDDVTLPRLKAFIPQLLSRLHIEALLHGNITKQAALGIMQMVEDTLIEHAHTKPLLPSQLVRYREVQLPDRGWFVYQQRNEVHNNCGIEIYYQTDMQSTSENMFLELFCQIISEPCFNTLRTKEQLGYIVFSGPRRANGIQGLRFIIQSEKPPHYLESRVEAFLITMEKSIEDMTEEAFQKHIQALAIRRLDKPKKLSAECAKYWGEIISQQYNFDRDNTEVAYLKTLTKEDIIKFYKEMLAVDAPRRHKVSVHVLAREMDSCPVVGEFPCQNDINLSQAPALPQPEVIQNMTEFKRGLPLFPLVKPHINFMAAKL
Rin1-Abl PPI inh: inhibitors of human Rin1-Abl protein interaction; inhibition, % at 7.35 µM; TR-FRET Rin1/Abl binding, biochemical; AID 588664; actives 0.4% (n = 360,000); in the data active means inhibition above about 5%, passing the limit was not always enough
PKA-R1A act: PKA-R1A complex activation | actives 0.083% (n = 340,000) | activation, % at 11.4 µM | P00514+P68181 | PKA-R1A dissociation, Cy5-IP20 fluorescence polarization; scaled: DMSO 0%, 113 µM cGMP 100% | AID 504707;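 active means percent activation above the mean of all tested compounds plus 3 SD, cut at about 19% in these data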;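 further: higher means more PKAc released from R1A so a rise in polarization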
E coli Lon inh: E. coli protease La inhibition | purified E. coli Lon protease, fluorescence polarization | inhibition, % at 7.94 µM | actives 0.42% (n = 360,000) | AID 602123; in the data active means inhibition above about 13%, passing the limit was not always enough;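 further: 0% = enzyme with probe and DMSO and 100% = no enzyme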
PKA-R2B activ: activates the human PKA-R2B holoenzyme complex; P22694+P31323; PKA-R2B holoenzyme dissociation, Cy5-IP20 fluorescence polarization; R2B truncated from residue 108, S112A mutant; 0% DMSO only, 100% 113 µM cGMP; activation, % at 11.4 µM; actives 0.079% (n = 340,000); AID 504700;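 active means activation above a cutoff set at the mean over all compounds plus 3 SD, cut at about 18% in these data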;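 further: higher means more holoenzyme dissociation and a rise in polarization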
IDE cell activ: boosts human insulin-degrading enzyme activity in HEK cells | P14735 | FAbeta-B cleavage, fluorescence polarization; 0% vehicle, 100% cell-free pure enzyme wells | activation, % at 5.96 µM | actives 0.073% (n = 340,000) | AID 493087;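 active means activation above the mean of all tested compounds plus 3 SD, set per screening campaign, cut at about 17% in these data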
E coli Lon conf: confirmation of E. coli Lon protease inhibitors; purified E. coli Lon, fluorescence polarization; actives 31% (n = 1,400); inhibition, % at 7.94 µM; shares compounds with E coli Lon inh; AID 602230; in the data active means inhibition above about 16%;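 further: 0% = enzyme with probe and DMSO and 100% = no enzyme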
Active calls of the source: *; x = no result shown; + = active, no number.

SMILES	IDE inh	Rin1-Abl PPI inh	PKA-R1A act	E coli Lon inh	PKA-R2B activ	IDE cell activ	E coli Lon conf
CC(Sc1nnnn1C1CC1)C(=O)Nc1cccc(S(=O)(=O)N2CCOCC2)c1 (stereo unspecified)	x	5	-3	9	-2	3	x
CCCCC1=CC2=C(c3ccco3)C(=O)C(C)(OC(=O)c3ccc(OC)cc3)C(=O)C2=CN1CC1CC1 (stereo unspecified)	-1	-11	4	39*	8	2	20*
COc1ccccc1CCC(=O)N(Cc1ccccc1)c1c(N)n(Cc2ccccc2)c(=O)[nH]c1=O	-4	3	-12	-6	-9	5	x
O=C(Nc1ccn(CCOC(=O)c2ccccc2)c(=O)n1)c1ccccc1	x	14	x	-3	x	x	x
Cc1nc2ccc(NC(=O)c3cc(S(=O)(=O)N(C)c4ccccc4)ccc3Cl)cc2s1	5	-2	7	-32	2	1	x
O=C(CSCc1cc(=O)n2ccsc2n1)Nc1ccc(F)cc1	4	-3	10	66*	10	3	3
CCN(CC)CCNc1ncnc2c1[nH]c1ccc(OC)cc12	-1	x	x	x	x	x	x
CCOC(=O)CSc1nnc(Cc2cc(=O)[nH]c(=O)[nH]2)n1-c1ccc(Cl)cc1	1	2	-5	15*	8	3	12
CCOc1ccc(C2Nc3ccccc3NC3=C2C(=O)CC(C)(C)C3)cc1OC (stereo unspecified)	-1	-3	-1	29*	-15	5	-2
Cc1[nH]nc(N=Cc2c(O)n(C)c(=O)n(C)c2=O)c1-c1ccccc1	-2	x	x	x	x	x	x
CCOC(=O)c1c(C)oc2c1c(C=NCc1ccccn1)c(O)c1ccccc12	x	-1	-7	124*	-4	-2	135*
CC(C)C(NC(=O)c1ccc(F)cc1)C(=O)NC1(C)CCS(=O)(=O)C1 (stereo unspecified)	1	0	-3	2	-12	5	x
CCOc1ccc(C(c2c(C)n(C)n(-c3ccccc3)c2=O)c2c(C)n(C)n(-c3ccccc3)c2=O)c(O)c1	-2	0	-1	11	-7	5	x
O=c1c(Cc2ccc(F)cc2)c(O)ccn1CC1CCCO1 (stereo unspecified)	-1	3	-14	2	-11	6	x
C#CCOCCOCCOCCNc1nc(N2CCN(C(=O)CCCCCCCCCCNC(=O)Cn3cc(C[C@@H](C)O)nn3)CC2)nc(N2CCN(C(=O)CCCCCCCCCCNC(=O)Cn3cc(C[C@@H](C)O)nn3)CC2)n1	-3	8	7	-6	9	-2	x
CCC[n+]1c2ccccc2cc2ccccc21	12	-2	1	7	-8	-4	x
c1cc2c3c(cccc3c1)C(N1CCOCC1)=N2	-16	-6	x	32*	x	x	28*
CCN(CC(=O)NCc1ccc(F)cc1)CC(=O)Nc1ccc(Br)cc1F	6	1	-3	22*	1	4	-2
Cc1ccc(-c2nnn(CC(=O)N(c3ccc(F)cc3)C(C(=O)NC3CCCC3)c3ccncc3)n2)o1 (stereo unspecified)	1	4	4	18*	-1	0	-13
c1cncc(Nc2c3ccccc3nc3ccccc23)c1	-1	-13	5	25*	-1	2	-5
Oc1c(N=Nc2nn[nH]n2)ccc2ccccc12	x	1	x	48*	x	x	25*
CCOc1ccccc1OCC(=O)Nc1cccc(S(=O)(=O)N2CCCCCC2)c1	-6	1	-15	60*	-4	2	-6
Cc1cc(C)nc(SCC(=O)Nc2sc3c(c2C#N)CCC(C)C3)n1 (stereo unspecified)	0	2	-3	-2	-9	3	x
CCCN1C(=O)C(O)(CC(=O)c2ccc3c(c2)OCCO3)c2ccccc21 (stereo unspecified)	0	1	1	-7	-10	5	x
O=C1c2ccccc2C(=O)c2c(O)c(O)cc(O)c21	4	1	-2	+	0	8	+
SMILES	IDE inh	Rin1-Abl PPI inh	PKA-R1A act	E coli Lon inh	PKA-R2B activ	IDE cell activ	E coli Lon conf
O=C1NC2c3c(I)sc(I)c3C(=O)C2O1 (stereo unspecified)	x	1	-4	105*	7	2	17*
Cc1ccc([C@H]2C(C(=O)O)=CC[C@@H](c3ccc(C(C)C)cc3)N2S(=O)(=O)c2ccc(C)cc2)cc1	1	2	-4	16*	-5	3	-3
O=S(=O)(Nc1ccc(O)c(NS(=O)(=O)c2ccccc2)c1)c1ccccc1	5	1	-7	18*	-12	-8	3
O=C(NC(=S)NNS(=O)(=O)c1ccccc1)c1ccccc1[N+](=O)[O-]	2	-1	4	23*	-4	-1	-48
CCc1nc(NCCC(C)C)c2nnn(Cc3ccccc3)c2n1	-10	1	8	-3	-16	5	x
O=C(CN1CCN(c2ccc([N+](=O)[O-])cc2Cl)CC1)N1CCOCC1	-2	-3	x	7	x	x	x
COCCN(C(=O)C1=COCCO1)c1c(N)n(Cc2ccccc2)c(=O)[nH]c1=O	-2	-1	-4	28*	-4	2	7
Cc1nn(C)cc1C1C2=C(CC(C)(C)CC2=O)N(c2ccccc2)C2=C1C(=O)CC(C)(C)C2	-1	5	-13	-6	-3	2	x
COc1cccc(NC(=O)Cn2c(=O)oc3ccccc32)c1	8	-2	1	5	8	-5	x
CC(NC(=O)c1ccccc1Cl)c1nnc(SCC(=O)Nc2ccc(C(=O)O)cc2)n1C (stereo unspecified)	2	-4	-1	29*	-4	9	-15
CCOc1ccc(N2C(=O)CC(N)C2=O)cc1 (stereo unspecified)	9	0	-11	18*	5	-14	-1
C#CCOCCOCCOCCNc1nc(N2CCN(C(=O)CCCCCCCCCCNC(=O)[C@H](CCCCN)n3cc(CCCC(=O)O)nn3)CC2)nc(N2CCN(C(=O)CCCCCCCCCCNC(=O)[C@H](CCCCN)n3cc(CCCC(=O)O)nn3)CC2)n1	2	1	-6	-7	-5	-6	x
Cn1c(N2CCN(C(c3ccccc3)c3ccccc3)CC2)nc2c1c(=O)[nH]c(=O)n2C	1	-2	-12	24*	1	3	16*
COc1ccc(Cl)cc1NC(=O)CN(C)CC(=O)NCc1ccc(F)cc1	-6	2	-19	-4	-4	-2	x
CCOc1ccc(NC(=O)C2CCCN2C(=O)Oc2ccccc2)cc1 (stereo unspecified)	-9	4	-7	-2	-1	4	x
CCCCn1c(N)c(N(CC(C)C)C(=O)C2CC(=O)N(Cc3ccccc3)C2)c(=O)[nH]c1=O (stereo unspecified)	7	0	-11	-7	-9	-1	x
CN(C)c1ccc(C(=S)N2CCCCC2)cc1	1	-2	2	46*	-8	6	5
Cc1ccc(CNC(=O)CSc2ncn[nH]2)cc1	-3	5	-3	-3	-1	4	x
O=C(CSc1ccccc1)Nc1cccc(S(=O)(=O)N2CCCC2)c1	10	1	-6	-4	-6	3	x
O=C(C1CCC(=O)N(C2CC2)C1)N(CCO)Cc1ccccc1 (stereo unspecified)	6	0	-1	47*	9	-1	0
